From PubChem BioAssay
HCMV antiviral = qHTS Assay for inhibitors of the human cytomegalovirus (HCMV); HFF cells, HCMV-luciferase reporter, 72 h; active compounds read low; activity change, negative = inhibition, % at 57.5 µM; 4.5% of 410,000 active; AID 1259415, 2018; in the data active means activity change below about -60%; inconclusive means no clear call, values can overlap the other calls; inactive means above about -39%; further: on the % scale 0 is the no-effect control and ±100 the full control effect
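Two compound doses tested in HFFs infected with HCMV-luciferase, MOI 1 PFU/cell, 72 h at 37C. Lysate luminescence read with OneGlo; data normalized against buffer-only and 10uM Salinomycin inhibitor controls.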
HCV inh = qHTS Assay for Inhibitors of Hepatitis C Virus (HCV). Potency, µM (top dose mostly 41.8 µM), for the others: at the top dose activity change, negative = inhibition, actives largely listed as inhibitors. AID 651820, 2012. Huh7.5.1 HCVcc-Cre infection, luciferase reporter, 44 h. 3.4% of 340,000 active; further: potency means the concentration at half of the fitted maximal effect; on the % scale 0 is the no-effect control and ±100 the full control effect
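Seed cells (1,000/well) for 4 h; treat with compound and infect with HCVcc-Cre, moi about 0.5. Incubate 44 h, then detect luciferase activity.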
Cycloheximide cs = Cycloheximide Counterscreen for Small Molecule Inhibitors of Shiga Toxin. cell reporter, cycloheximide protein synthesis inhibition counterscreen. max response, %. 12% of 300,000 active; in the data active means max response mostly above about 13%, no sharp cut-off; inactive means mostly below about 14%; further: read at 38.3 µM for the half of the compounds with a filed dose; 0% is about no effect
Pf growth 96h = Primary qHTS for delayed death inhibitors of the malarial parasite plastid, 96 hour incubation. AID 504834, 2011. Potency, µM (titrated, usually from 28.7 µM), for inactives: at the top dose activity change, negative = inhibition, most hits filed as inhibitors. P. falciparum luciferase reporter growth, 96 h. 6.9% of 320,000 active; further: potency means the concentration at half of the fitted maximal effect; on the % scale 0 is the no-effect control and ±100 the full control effect
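P. falciparum expressing integrated firefly luciferase, in erythrocytes at 2% hematocrit, 0.05% parasitemia, incubated with compounds 96 h at 37 C, 5% CO2. Growth inhibition read as loss of luminescence; two-generation exposure targets delayed-death apicoplast inhibitors.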
Pf growth 48h = Primary qHTS for delayed death inhibitors of the malarial parasite plastid, 48 hour incubation. P. falciparum luciferase growth in erythrocytes, 48 h. Potency, µM (top dose mostly 28.7 µM), for inactives: at the top dose activity change, negative = inhibition, usual class: inhibitors. 5.9% of 310,000 active. AID 504832, 2011; further: potency means the concentration at half of the fitted maximal effect; on the % scale 0 is the no-effect control and ±100 the full control effect
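Luminescence readout; reporter = integrated firefly luciferase in P. falciparum. RBC culture at 2% hematocrit, 0.1% parasitemia final, 37 C/5% CO2; decreased signal taken as growth inhibition.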
Shiga toxin inh = A qHTS for Small Molecule Inhibitors of Shiga Toxin; inhibition, % at 38.7 µM; Vero cells, Shiga toxin protein synthesis inhibition reporter; 9.2% of 290,000 active; in the data active means inhibition mostly above about 28%, no sharp cut-off; inactive means mostly below about 43%; further: 0% is about no effect
Starred values were filed as active, the others as inactive; u = inconclusive; x = not tested or not shown; [ ] = another dose, or the depositor's remark. This is a sample that favours compounds with a hit; in the whole collection about 21% have one here. Unless noted, the call rests on the fitted dose curve; in most records, active means well fitted inhibition curve with a large enough effect; inconclusive means small, poorly fitted or top-dose-only effect, or another doubt; inactive means no such curve, though single readings can be large or run the other way.

SMILES	HCMV antiviral	HCV inh	Cycloheximide cs	Pf growth 96h	Pf growth 48h	Shiga toxin inh
CCN1C(=O)c2ccccc2S(=O)c2ccc(C(=O)N3CCN(c4ccc(F)cc4)CC3)cc21 (stereo not given)	-3.7	x	x	x	x	x
CCOc1ccc(CCNC(=O)COC(=O)COc2ccc(C(=O)CC)cc2)cc1OCC	17.6	9.4%	x	5.3%	u	x
C=CCN1CN(S(=O)(=O)c2cccc(Cl)c2)c2nc3ccccc3nc21	26.8	3.5%	19.6*	u	u	15.5
O=C(COc1ccc(F)cc1)Nc1ccc(Cl)c(-c2nc3ccccc3[nH]2)c1	-31.3	x	x	x	x	x
O=C(NNc1cccc(Cl)n1)c1ccc(Cl)cc1Cl	20.3	-8.8%	24.0*	0.0%	52.8%	29.1
CC1(C)CC(=O)C=C(Nc2ccc(O)cc2)C1	66.6	x	x	x	x	x
O=C(CC1C(=O)NCCN1C/C=C/c1ccccc1)NCCCC1CCCC1 (stereo not given)	u	-4.2%	37.3*	u	25.1%	74.6*
O=C(NC(=S)N1CCN(C/C=C/c2ccccc2)CC1)c1ccc(F)cc1	-36.3	u	0.7	u	10.4µM*	13.9
Cc1cc(C)nc(N/N=C/C2=C(O)CC(c3ccc(F)cc3)CC2=O)n1 (stereo not given)	-26.5	-27.7%	5.7	-11.4%	u	-5.5
Cn1c(-c2ccccc2)nc2cnc(Nc3cccc(OC(F)(F)F)c3)cc21	-78.8*	x	x	x	x	x
Cc1cccc(Oc2ccc(S(=O)(=O)N3CCCCC3)cc2NC(=O)C2=COCCO2)c1	-35.5	5.9%	x	u	13.1µM*	x
Cc1ccc(NC(=S)c2ccc3ccccc3n2)c(C)c1	43.8	-12.7%	29.7*	75.4%	102.8%	85.1*
CCCCCC(=O)NNC(=O)Nc1ccccc1	5.5	3.5%	-3.9	u	23.4%	-14.9
c1cc2cc(CNc3nc(NCC4CC4)nc4ccsc34)ccc2o1	-74.4*	x	x	x	x	x
CC(C)CNC(=S)N(CCCN(C)C)Cc1cc2cc3c(cc2[nH]c1=O)OCCO3	6.3	-7.8%	0.5	18.2%	u	x
CCCOc1ccc(-c2c(C(=O)N/N=C(\C)COc3ccccc3)nnn2-c2nonc2N)cc1	8.6	-4.1%	-3.6	40.7%	-1.3%	-10.8
CC(C)Cc1nnc(NC(=O)c2cc(S(=O)(=O)N(C)C)ccc2N2CCCC2)s1	7.0	28.5%	-0.6	-0.8%	-0.5%	-30.0
COc1ccc(CCNC(=O)CCc2cn(Cc3ccc(C)cc3)c3ccccc23)cc1OC	13.8	x	x	x	x	x
Cc1ccc(-c2cc(C(=O)Oc3ccccc3)c3cc(C)ccc3n2)cc1	-21.2	x	x	x	x	x
COc1ccnc(Oc2ccc(F)cc2)c1C(=O)N/C=N/OCc1c(Cl)cccc1Cl	u	u	11.1	u	11.7µM*	2.1
Nc1nnc2c(n1)[nH]c1ccccc12	-6.1	x	x	x	x	x
NS(=O)(=O)c1ccc(CCNC(=O)C2CCN(S(=O)(=O)c3cccc4cccnc34)CC2)cc1	x	5.8%	-6.1	1.1%	1.2%	-4.1
CCCN(CCC)C(=O)c1cn(C)c2ccc(S(=O)(=O)N3CCCC3)cc2c1=O	-27.3	u	-5.1	u	7.2%	-4.8
CCN1CCN(CCC(=O)Nc2ccccc2)CC1	54.1	16.1%	1.6	13.1µM*	69.6%	15.1
CC1CCc2c(sc(NC(=O)COC(=O)C3CCCO3)c2C#N)C1 (stereo not given)	16.8	u	19.8	120.3%	73.2%	18.5
SMILES	HCMV antiviral	HCV inh	Cycloheximide cs	Pf growth 96h	Pf growth 48h	Shiga toxin inh
N#CCC(=O)Nc1ccc(C(=O)OCC(=O)C23CC4CC(CC(C4)C2)C3)cc1	-38.4	13.2%	x	u	13.1µM*	x
CC(C)(C)OC(=O)CNC(=O)c1[nH]cnc1C(=O)NCC(=O)OCc1ccccc1	-16.3	-5.6%	10.4*	36.4%	53.1%	16.0
N#CCC(=O)Nc1ccc(C(=O)OCc2ccccc2Oc2ccccc2)cc1	17.5	-15.8%	-5.4	u	10.4µM*	-6.3
Cc1ccc(-c2c(C(=O)N/N=C/c3ccc(OC(C)C)cc3)nnn2-c2nonc2N)cc1	-32.8	6.7%	14.2	u	10.4µM*	-5.3
COc1nc(Nc2ccc(C(C)C)cc2)nc(OC)n1	-15.6	u	41.0*	-10.2%	1.17µM*	47.7*
Cc1ccc(C(=O)Nc2nc(C)c(C)s2)o1	36.0	15.4%	35.5*	283.6%	x	62.2*
COc1cc(Nc2nc3ccccc3c3nnc(C)n23)cc(OC)c1	0.0	x	x	x	x	x
CCOc1ccc(NC(=O)c2cccs2)c([N+](=O)[O-])c1	30.9	u	87.4*	261.8%	194.3%	120.4*
CN(C)S(=O)(=O)c1ccc(C(=O)OCc2ccc([N+](=O)[O-])cc2)cc1	23.7	2.5%	13.3*	7.3%	13.5%	18.1
Cc1ccc(N2C(=O)NC(=O)/C(=C\c3ccsc3)C2=O)cc1C	x	6.3%	-1.5	7.38µM*	5.2%	5.7
O=C(Nc1ccc(Cc2ccc(NC(=O)Nc3cccnc3)cc2)cc1)Nc1cccnc1	-25.2	x	x	x	x	x
Cc1ccccc1C(=O)Nc1cccc(NC(=O)Cn2cnc3c(=O)n(C)c(=O)n(C)c32)c1	-64.1*	u	-3.0	x	u	-14.6
Cn1c2ccccc2c2cc(C(=O)NNC(=O)CCl)sc21	-20.9	u	7.3	9.28µM*	u	-6.7
CCN(CCNC(=O)C1CCN(S(=O)(=O)c2cccc3cccnc23)CC1)c1ccccc1	27.9	u	-3.6	-19.0%	6.57µM*	2.5
CCc1n[nH]c(=S)n1/N=C/c1ccc2c(c1)OCO2	13.4	-0.1%	-0.6	16.7%	6.4%	2.2
O=C(COC(=O)c1cc([N+](=O)[O-])ccc1N1CCOCC1)Nc1ccccc1OC(F)F	1.6	u	x	0.3%	6.1%	x
CCCC1(CCC)NC(=O)N(CC(=O)Nc2ccccc2OC)C1=O	-108.7*	-3.5%	1.6	u	x	16.8
CCOC(=O)c1cccc(NC(=O)c2c(NCc3ccccc3)[nH]c(=O)[nH]c2=O)c1	-17.5	u	x	x	x	x
O=C(Nc1cccc2ccccc12)/C(Cl)=C/c1ccccc1	47.2	-14.4%	41.8*	57.3%	9.0%	81.5*
CC(=O)c1ccc(NC(=O)CSc2nccn2Cc2ccco2)cc1	-3.3	x	x	x	x	x
Cc1ccc(C(=O)Nc2ccc(-c3cn4cccnc4n3)cc2)cc1C	-18.9	x	x	x	x	x
